We go through eight compounds from PubChem BioAssay (NCI).

Each structure is given as a SMILES string. The panel holds about 83,000 compounds, 20% with a hit somewhere; the sample as a whole holds those more often.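 A percent growth of 40 corresponds to 60% growth inhibition; 0 means no net growth; -100 means all cells died. Active threshold: below 10.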 Values without a mark were called inactive. The source made the active and inactive calls.

Test systems include SNB-75 CNS; SNB-19 CNS; U251 CNS; PC-3 prostate; SK-MEL-5 melanoma; UACC-62 melanoma; LOX IMVI melanoma; SK-MEL-28 melanoma; SK-MEL-2 melanoma; EKVX NSCLC; SN12C renal; UO-31 renal; TK-10 renal; ACHN renal; CAKI-1 renal; A498 renal; CCRF-CEM leukemia; MOLT-4 leukemia; SR leukemia.
Common to all, as to assay: NCI-60 one-dose screen, 48 h (100 = growth as untreated, 0 = no growth, -100 = all killed)
Common to all, as to details: 10 µM

With `COc1ccc(/C=C/C(=O)Nc2ccc(-c3nc4ccc(OC)cc4s3)cc2)cc1`, the growth was 102% in the assay on SNB-75 CNS; 105% in the assay on SNB-19 CNS; 109% with U251 CNS; 101% with PC-3 prostate; 104% in the assay with SK-MEL-5 melanoma; 108% with UACC-62 melanoma. In addition, the growth was 92.3% in the assay with LOX IMVI melanoma; 111% in the assay with SK-MEL-28 melanoma; 105% in the assay on SK-MEL-2 melanoma; 100% in the assay with EKVX NSCLC; 103% in the assay on SN12C renal; 85.2% with UO-31 renal. The growth in the assay with TK-10 renal is 109%; in the assay with ACHN renal, 114%; in the assay on CAKI-1 renal, 104%; in the assay on A498 renal it was 97.8%; with CCRF-CEM leukemia, 98.3%; in the assay with MOLT-4 leukemia, 81.6%. Also, in the assay with SR leukemia, the growth was 86.7%.
On to `COc1ccc(-c2nn(-c3cccc(NC(=O)Nc4cc(C(F)(F)F)cc(C(F)(F)F)c4)c3)cc2-c2ccncc2)cc1Cl`, for which the growth in the assay on SNB-75 CNS was 6.77% (active); in the assay on SNB-19 CNS, 30.2%; in the assay on PC-3 prostate it was -14.7% (active); with SK-MEL-5 melanoma, -37.6% (active); in the assay on UACC-62 melanoma, 7.55% (active); in the assay on LOX IMVI melanoma it was 12.9%. Further, the growth with SK-MEL-28 melanoma was -5.48% (active); in the assay with SN12C renal, 18.9%; with UO-31 renal it was -11.6% (active); with TK-10 renal it was 11.8%; with ACHN renal, 11%; with CAKI-1 renal, -12.3% (active). The growth is -16.5% (active) with A498 renal, -17.8% (active) with CCRF-CEM leukemia, -15.3% (active) in the assay on MOLT-4 leukemia and -19.6% (active) in the assay on SR leukemia.
In the case of `O=C(CC(C(=O)c1ccccc1)N1CCOCC1)c1ccccc1` (stereo not drawn), the growth is 101% in the assay on SNB-75 CNS; 95.6% in the assay with SNB-19 CNS; 88% in the assay with U251 CNS; 99.4% in the assay with PC-3 prostate; 95.5% in the assay with SK-MEL-5 melanoma; 87.7% in the assay with UACC-62 melanoma. For the same compound, the growth in the assay with LOX IMVI melanoma was 88.4%; in the assay with SK-MEL-28 melanoma, 92.2%; in the assay on SK-MEL-2 melanoma, 102%; with EKVX NSCLC, 99.2%; in the assay on SN12C renal, 87.3%; in the assay on UO-31 renal, 89.9%. For the same compound, the growth was 90.8% in the assay on TK-10 renal; 97.3% in the assay on ACHN renal; 100% in the assay with CAKI-1 renal; 89.9% in the assay with A498 renal; 9.08% (active) in the assay on CCRF-CEM leukemia; 45.7% with MOLT-4 leukemia. Moreover, the growth in the assay with SR leukemia is 28.5%.
As for `c1ccc2c(c1)oc1c3c(ccc12)NCCC3`, the growth in the assay on SNB-75 CNS is 97.1%; with SNB-19 CNS it was 108%; in the assay with U251 CNS, 90.7%; in the assay on PC-3 prostate, 91.5%; in the assay with SK-MEL-5 melanoma, 94.1%; with UACC-62 melanoma, 84.2%. Moreover, the growth in the assay on LOX IMVI melanoma was 96.6%; in the assay on SK-MEL-28 melanoma, 107%; in the assay with SK-MEL-2 melanoma, 97.5%; in the assay on EKVX NSCLC it was 59.5%; with SN12C renal it was 87.4%; in the assay on UO-31 renal, 65.9%. Also, the growth in the assay on TK-10 renal was 135%; in the assay on ACHN renal, 101%; with CAKI-1 renal, 97.4%; with A498 renal, 77.3%; in the assay on CCRF-CEM leukemia, 96%; in the assay with MOLT-4 leukemia it was 97.5%.
As for `CCOC(=O)CNC(=O)CCCCSc1ncnc2nc[nH]c12`, the growth with SNB-75 CNS is 95.3%; in the assay on SNB-19 CNS, 109%; in the assay on U251 CNS, 106%; in the assay with PC-3 prostate, 91%; in the assay on SK-MEL-5 melanoma, 93.4%; in the assay with UACC-62 melanoma, 94.9%. For the same compound, the growth in the assay on LOX IMVI melanoma was 102%; in the assay on SK-MEL-28 melanoma, 110%; with SK-MEL-2 melanoma, 97.6%; with EKVX NSCLC it was 108%; in the assay on SN12C renal, 99%; in the assay on UO-31 renal, 96.5%. The growth with TK-10 renal was 158%; with CAKI-1 renal it was 96.1%; in the assay on A498 renal, 124%; with CCRF-CEM leukemia it was 113%; in the assay on MOLT-4 leukemia, 101%; with SR leukemia, 90.6%.
`CN(C)C(=S)N/N=C\C=N/NC(=S)N(C)C`: the growth was 64% with SNB-75 CNS; 90.3% in the assay with SNB-19 CNS; 42.8% with U251 CNS; -18.4% (active) in the assay with PC-3 prostate; 64.8% in the assay with SK-MEL-5 melanoma; 73.2% with UACC-62 melanoma. For the same compound, the growth with LOX IMVI melanoma was 43.9%; in the assay on SK-MEL-2 melanoma it was 85%; in the assay on EKVX NSCLC, 38.8%; in the assay with SN12C renal it was 88.4%; with UO-31 renal, 31.7%; in the assay on TK-10 renal, 96.5%. Further, the growth was 80% in the assay on ACHN renal; 89% in the assay on A498 renal; 22.6% in the assay with CCRF-CEM leukemia; 10% in the assay with MOLT-4 leukemia; 35.4% with SR leukemia.
In the case of `COC(=O)C1(C)Cc2cc(OC(C)=O)c(OC(C)=O)cc2N1` (stereo not drawn), the growth in the assay on SNB-75 CNS is 82%; in the assay on SNB-19 CNS it was 105%; in the assay with U251 CNS, 81.5%; in the assay with PC-3 prostate, 64.7%; in the assay on SK-MEL-5 melanoma it was 76.3%; in the assay on UACC-62 melanoma, 56.6%. In addition, the growth in the assay on LOX IMVI melanoma was 66%; in the assay with SK-MEL-28 melanoma it was 100%; in the assay with SK-MEL-2 melanoma, 85.2%; with EKVX NSCLC, 92.2%; in the assay with SN12C renal, 88.8%; in the assay with UO-31 renal, 32.3%. The growth in the assay with TK-10 renal was 87.9%; in the assay with ACHN renal it was 27.3%; with A498 renal it was 92.8%; in the assay on CCRF-CEM leukemia, 24.1%; in the assay with MOLT-4 leukemia, 56.6%; in the assay with SR leukemia, 1.05% (active).
For `Cc1cccc(NC2=C(C#N)C(=O)NC3(CCCC3)S2)c1`, the growth is 90.7% in the assay on SNB-75 CNS; 94.2% in the assay on SNB-19 CNS; 97.4% with U251 CNS; 105% in the assay on PC-3 prostate; 95.7% in the assay with SK-MEL-5 melanoma; 98.7% in the assay with UACC-62 melanoma. In addition, the growth with LOX IMVI melanoma is 96.5%; with SK-MEL-28 melanoma, 105%; in the assay on SK-MEL-2 melanoma it was 98.2%; in the assay on EKVX NSCLC it was 106%; in the assay on SN12C renal, 97.3%; in the assay on UO-31 renal it was 93.8%. Besides, the growth is 107% with TK-10 renal; 98.2% in the assay with ACHN renal; 96.9% in the assay with A498 renal; 90.2% with CCRF-CEM leukemia; 98.4% with MOLT-4 leukemia; 94.9% in the assay with SR leukemia.
